Reference: PubChem BioAssay (Tox21)
Results filed as inconclusive are left out. Some compounds were tested as several samples or in several runs, with calls that do not always agree. Activity calls are given as the source filed them. The call rests on the fitted dose curve.

test: p53 small molecule agonists, cell-based qHTS assay with rat liver microsomes: qHTS cell viability counter screen (AID 1963580); details: p53RE-bla HCT-116 + rat microsomes, ATP viability, 16 h; series mostly up to 66 µM; activity change, negative = cytotoxicity: at the top concentration; further: nearly all actives have a fitted effect of over 45% in size
Source text: National Center for Advancing Translational Sciences [NCATS]
Division of Preclinical Innovation [DPI]
U.S. Environmental Protection Agency [EPA]
National Institutes of Environmental Health Sciences [NIEHS]
National Toxicology Program [NTP]
U.S. Food and Drug Administration [FDA]
p53, a tumor suppressor protein, is activated following cellular insult, including DNA damage and other cellular stresses. The activation of p53 regulates cell fate by inducing DNA repair, cell cycle arrest, apoptosis, or cellular senescence. The activation of p53, therefore, is a good indicator of DNA damage and other cellular stresses. The CellSensor p53RE-bla HCT-116 cell line contains a stably integrated beta-lactamase reporter gene under control of the p53 response elements. The activation of the reporter gene under culture conditions can be detected by fluorescence intensity. This cell line was used to screen the Tox21 10K compound library in the condition of presence of rat liver microsomes and to identify agonists that activate the p53 signaling pathway after in vitro metabolic activation (Ooka et al., Archive of Toxicology 96:1975-1987, 2022). The cytotoxicity of the Tox21 compound library against the p53 RE-bla HCT-116 cell line was tested in parallel by measuring the intra cellular ATP content in the same wells.
Tox21 Assay Protocol Summary:
The p53RE-bla cells were dispensed at 4,000cells/3ul/well in 1536-well black-clear bottom plates. After the assay plates were incubated at 37 C, 5% CO2 incubator for 5 hours, 23 nL of compounds dissolved in DMSO, positive controls or DMSO only was transferred to the assay plate. Following compound addition, 3 uL of rat liver microsomes (Molecular Toxicology, Boone, NC) at final concentration of 0.5 mg/mL and 1uL of B-Nicotinamide adenine dinucleotide 2'-phosphate (NADPH) at final concentration of 0.5 mg/mL were transferred to the assay plate. The plates were incubated at 37 C for 16 hours. 1 uL of LiveBLAzer detection mixture was added to each well and the plates were incubated at room temperature in the dark for 2 h. Fluorescence intensity at 460 and 530 nm emission and 405 nm excitation were measured by an Envision plate reader. For cell viability readout that measures cytotoxicity, 4 ul/well of CellTiter-Glo reagent was added into the assay plates using a Flying Reagent Dispenser. After 30 min incubation at room temperature, the luminescence intensity in the plates was measured using a ViewLux plate reader.
On the % scale 0 is the no-effect control and ±100 the full control effect; potency means the concentration at half of the fitted maximal effect.

Compound | activity change, negative = cytotoxicity | Potency
c1ccc(CCc2ccccc2)cc1 | 0.329% (inactive) | –
CCCCCCCC/C=C\CCCCCCCC(=O)OCCCC | 7.39% [at 13.5 µM] (inactive) | –
CCOC(=O)CCC(C)=O | 2.62% (inactive) | –
N=C(N)c1ccccc1 | 26.6% (inactive) | –
CC(C)(C)CC(C)(C)c1ccc(O)c(-n2nc3ccccc3n2)c1 | – | inactive
CCOC(=O)NCCC[Si](OCC)(OCC)OCC | 0% (inactive) | –
OCC(O)CN1CCN(c2ccccc2)CC1 (stereo not given) | -6.8% [at 30.3 µM] (inactive) | –
CCO[Si](CCCN=C=O)(OCC)OCC | 0.804% (inactive) | –
CC1(C)C(C=C(Cl)Cl)C1C(=O)OCc1cccc(Oc2ccccc2)c1 (stereo not given) | – | inactive
Cc1cccc2c1ccc1ccccc12 | 1.41% (inactive) | –
CC(C)COC(=O)c1ccc(N)cc1 | 4.58% [at 30.3 µM] (inactive) | –
C[C@@H]1CCC[C@H](C)N1 | -9.55% [at 30.3 µM] (inactive) | –
CCCO[Si](OCCC)(OCCC)OCCC | -4.44% (inactive) | –
CC(=O)[C@H]1CC[C@H]2[C@@H]3CCC4=CC(=O)CC[C@]4(C)[C@H]3CC[C@]12C | 4.08% (inactive) | –
CCCCCCCCSCCO | 5.97% (inactive) | –
C=C(C)C(=O)OC(C)C | 0.57% (inactive) | –
CC1=CC[C@@H](C(C)(C)O)CC1 | 5.01% (inactive) | –
CCC(C)(Oc1ccc(C2(c3ccc(OC(C)(CC)C(=O)O)cc3)CCCCC2)cc1)C(=O)O (stereo not given) | -2.18% [at 30.3 µM] (inactive) | –
CCOC(=O)c1c(C)n(C)c2ccc(O)cc12 | 0.192% [at 30.3 µM] (inactive) | –
CC(=O)Oc1ccccc1C(=O)Nc1ncc([N+](=O)[O-])s1 | – | 41.6 µM (active) and inactive

Compound | activity change, negative = cytotoxicity | Potency
Cc1ccc(C2OC[C@@H]3OC(c4ccc(C)cc4)O[C@H]([C@H](O)CO)[C@@H]3O2)cc1 (stereo not given in full) | 5.36% (inactive) | –
Nc1cccc2c1CN(C1CCC(=O)NC1=O)C2=O (stereo not given) | -8.78% [at 30.3 µM] (inactive) | –
Cc1cccc(N)n1 | 1.8% (inactive) | –
CCOc1cc(NC(C)=O)ccc1C(=O)OC | -11.4% [at 30.3 µM] (inactive) | –
O=C(O)c1cccc(C[C@@H]2COc3ccc(OCc4nc5cc(F)ccc5s4)cc3[C@@H]2O)c1 | -0.422% (inactive) | –
O=c1[nH]c2ccccc2c(=O)n1CCCl | 17.8% [at 30.3 µM] (inactive) | –
CO[C@H]1C=CO[C@@]2(C)Oc3c(C)c(O)c4c(O)c(c(/C=N/N5CCN(C)CC5)c(O)c4c3C2=O)NC(=O)/C(C)=C\C=C[C@H](C)[C@H](O)[C@@H](C)[C@@H](O)[C@@H](C)[C@H](OC(C)=O)[C@@H]1C | – | inactive
C=CCCCCCCCCO | 1.39% (inactive) | –
Cc1ncc(CSSCc2cnc(C)c(O)c2CO)c(CO)c1O | 4.57% [at 30.3 µM] (inactive) | –
COc1cc(C)c(Cc2cnc(N)nc2N)cc1OC | -1.72% [at 30.3 µM] (inactive) | –
CC(C)=O | 6.43% (inactive) | –
O=C(O)Cc1cccc(-c2cc(CCCCCCc3ccc(O[C@H]4O[C@H](CO)[C@@H](O)[C@H](O)[C@@H]4O)c(-c4cccc(CC(=O)O)c4)c3)ccc2O[C@H]2O[C@H](CO)[C@@H](O)[C@H](O)[C@@H]2O)c1 | 2.63% [at 0.249 µM] (inactive) | –
CCCOC(C(=O)OC1CCN(C)CC1)(c1ccccc1)c1ccccc1 | 5.43% [at 30.3 µM] (inactive) | –
CCc1occc(=O)c1O | 3.17% (inactive) | –
O=Cc1ccc(F)cc1 | -15.9% (inactive) | –
CC(C)(C)NCCO | 4.05% (inactive) | –
CC(=O)OC/C=C(\C)CC/C=C(\C)CCC=C(C)C | – | inactive
C/C=C/CO | 0.383% (inactive) | –
CN(C)CCCN(C)CCCN(C)C | -3.39% (inactive) | –
Cc1ccc(S(=O)(=O)NC(=O)NC2CCCC2)cc1 | -10.8% [at 30.3 µM] (inactive) | –
